Screening data: PubChem, Center for Chemical Genomics, University of Michigan
Only a selection was taken, and hits are over-represented in it overall.
Dicer processing – human Dicer pre-microRNA cleavage inhibition | z-score at 25 µM | 47,000 compounds, 6% hits | Q9UPY3 | cat-ELCCA pre-miR-21 Dicer processing, chemiluminescence; active compounds read high; in the data active = z-score above about 3, passing the limit was not always enough;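 note: plate controls were vehicle for no effect and no enzyme for full effect; higher signal means more uncleaved substrate so more Dicer inhibition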
Starred values were filed as active, the others as inactive.

SMILES	Dicer processing
N/C(=N/S(=O)(=O)c1cc(C(F)(F)F)cc(C(F)(F)F)c1)c1ccc(Cl)cc1	1.95
CC1=C(C(=O)OCCOC(C)C)C(c2coc3ccc(C)cc3c2=O)C2=C(CCCC2=O)N1 (stereo unspecified)	7.16*
COC(=O)c1sc(OC)cc1OS(=O)(=O)c1ccc(Cl)cc1	1.85
O=C(Nc1c(C(=O)c2ccc(F)cc2)oc2ccccc12)c1ccccc1	-0.56
COc1cc(C2Nc3ccc(C(=O)c4ccccc4)cc3NC3=C2C(=O)CCC3)ccc1OC(C)=O (stereo unspecified)	-0.22
CSC(SC)=C(C#N)c1ccc([N+](=O)[O-])cc1	-0.37
Nc1ncnc(Nc2ccc(Oc3ccc(Cl)cc3)cc2)n1	-0.35
CS(=O)(=O)c1nc2ccccc2s1	0.11
CCOC(=O)c1cnc2n(c1=O)CCS2	3.22*
Nc1cc(Cc2cc(N)cc(C(F)(F)F)c2)cc(C(F)(F)F)c1	0.5
Cc1c(C)c(C)c(C(=O)C2CCN(S(=O)(=O)c3ccc(F)cc3F)CC2)c(C)c1C	0.85
COc1ccc(OCc2nnc3n2N=C(c2ccc(Br)cc2)CS3)cc1	3*
CC12C=CC(C)(O1)C1C(=O)N(c3ccc(-c4ccccc4)cc3)C(=O)C12 (stereo unspecified)	1.52
Cn1ccnc1SCC(=O)N1CCCC1	4.45*
COc1ccc([N+](=O)[O-])c(OC)c1C(=O)NCC1CC1	4.9*
CCOC(=O)COc1ccc2c(C)c(Cc3c(Cl)cccc3Cl)c(=O)oc2c1	3.32*
Cc1cccn2cc(-c3cccc(NS(=O)(=O)c4ccc(Br)cc4)c3)nc12	4.06*
Cc1ccc(/C=N/Nc2ncnc3sccc23)cc1	-0.21
CCCCCc1ccc(C(=O)NCc2cccs2)cc1	-0.45
Cc1ccc(S(=O)(=O)N2CCCCC2)cc1-c1nnc2c3ccccc3c(C)nn12	1.08
CCOC(=O)c1cnc2cc(C)[nH]n2c1=O	0.82
COc1ccc(C2CC(c3ccccc3O)=NN2)cc1 (stereo unspecified)	4.15*
N#CCOc1ccc2c(=O)cc(-c3ccccc3)oc2c1	0.67
CCOC(=O)c1nn(-c2ccccc2)c2nc(Nc3ccc(C)cc3)cc(=O)n12	-2.73
COc1ccc(CN2CCC(N3CCCCC3)CC2)cc1OC	0.7
SMILES	Dicer processing
CCCCOC(=O)c1cc([N+](=O)[O-])cc2c1-c1ccc([N+](=O)[O-])cc1/C2=N\N	-0.79
COc1ccc(-c2csc3nc(C)oc(=O)c23)cc1OC	2.08
OC(CN1CCOCC1)Cn1c2ccc(Br)cc2c2cc(Br)cc(Br)c21 (stereo unspecified)	0.42
CN1CCN(C(=O)CN(c2ccccc2)S(=O)(=O)N(C)C)CC1	1.02
c1ccc2c(c1)CCN2Cn1nnc2ccccc21	4.42*
O=c1c2c(nc(NCCCO)n1-c1ccccc1)-c1ccccc1CC21CCCCC1	4.32*
CC1=C(C(=O)OCc2ccccc2)C(c2ccc(C)s2)C2=C(CCCC2=O)N1 (stereo unspecified)	0.6
O=C(Nc1c(C(=O)Nc2ccc(Br)cc2)cnn1-c1ccccc1)c1ccco1	0.71
CCCN1C(=O)C2(/C(=C(/O)c3ccc(OC)cc3)C(=O)C(=O)N2CCCOC)c2ccccc21 (stereo unspecified)	3.11*
Cc1cc2n(n1)C(c1ccc(Cl)cc1)Nc1c(C)cccc1-2 (stereo unspecified)	3.76*
COc1ccc(C(Nc2ccccn2)c2ccc3ccc(C)nc3c2O)cc1OC (stereo unspecified)	0.29
COc1ccc(-c2cnc(NCc3ccc(Cl)cc3)n2C)cc1	-0.45
CC12N=NCC1C(=O)N(c1ccccc1F)C2=O (stereo unspecified)	1.67
CC1CCN(CC(C)OC(=O)C2COc3ccccc3O2)CC1 (stereo unspecified)	0.56
CCCc1noc(-c2ccc(OC)c(OC)c2)n1	-0.64
COC(=O)C1=C(C)NC2=C(C(=O)CC(c3ccccc3OC)C2)C1c1cccc(OC)c1OC (stereo unspecified)	-0.37
O=C(Nc1ccc(S(=O)(=O)Nc2nccs2)cc1)c1sc2cc(Cl)ccc2c1Cl	-0.04
CCCCSc1nnc2c(n1)OC(C)=Nc1ccccc1-2	3.24*
CS(=O)(=O)n1nccc1-c1ccc(Oc2cccc(Cl)c2C#N)cc1	0.04
O=[N+]([O-])c1ccc(Sc2c(-c3ccccc3)nc3sc4ccccc4n23)cc1	-1.03
O=c1cc(CSc2ccc(Cl)cc2)[nH]c2[nH]n(-c3ccccc3)c(=O)c12	5.36*
Cn1nccc1NC(=O)c1ccccc1	-0.76
Cc1oc2ccc(NS(=O)(=O)c3ccc(Cl)cc3)cc2c1C(=O)OC(C)C	1.67
COc1cccc(N2C(=O)CC(Sc3nnc(C)s3)C2=O)c1 (stereo unspecified)	0.35
O=C(C1COc2ccccc2O1)N1CCCC1 (stereo unspecified)	1.09
SMILES	Dicer processing
O=C1CC(/C=C/c2ccccc2)(Nc2ccc(S(=O)(=O)N3CCCC3)cc2)C(=O)N1C1CCCCC1 (stereo unspecified)	-0.57
C=CC(C)c1c(CCC)nc(-c2ccccn2)[nH]c1=O (stereo unspecified)	-0.89
Cn1c(NCCCO)nc2c(c1=O)C1(CCCCC1)Cc1ccccc1-2	0.39
COC(=O)c1ccc(C2Oc3ccccc3C3CC(c4cc(OC)ccc4O)=NN32)cc1 (stereo unspecified)	2.66
CC1CN(c2nc3ccccc3nc2SCC(=O)N2CCOCC2)CC(C)O1 (stereo unspecified)	1.08
CCN(CC)c1ccc(Nc2nc(-c3sc(N)nc3C)cs2)cc1	-0.11
CCC(Sc1nnc2c3ccccc3n(C)c2n1)C(=O)Nc1nnc(C)s1 (stereo unspecified)	-0.49
CCOC(=O)C1=C(C)NC2=C(C(=O)c3ccccc32)C1c1cccc(OC)c1 (stereo unspecified)	-1.64
CCCCCOC(=O)C1=C(C)NC2=C(C(=O)CC(C)(C)C2)C1c1ccc(C(=O)OC)cc1 (stereo unspecified)	0.39
CCOc1cc(CNCc2cccnc2)cc(Cl)c1OCc1cccs1	-0.51
CCNc1cc(N(C)C)nc(Oc2ccc(OCCOc3ccccc3C)nn2)n1	0.6
CC1(C)Cc2c(c(N3CCOCC3)nc3sc4c(=O)n(-c5ccc(Cl)cc5)cnc4c23)CO1	0.66
Cn1nc(CC(=O)Nc2nnc(SCCC(=O)Nc3ccccc3)s2)c2ccccc2c1=O	-0.28
COC(=O)C1=C(C)NC2=C(C(=O)c3ccccc32)C1c1cc(Cl)c(OC)c(OC)c1 (stereo unspecified)	0.5
Cc1ccc(C)c(COc2c(-c3ccccc3)c(=O)n3c4c(cc(C)cc24)CCC3)c1	-7.75
CCOC(=O)c1c(C)noc1-c1ccco1	7.69*
Cc1cc2n(n1)C(c1ccc(O)cc1)Nc1c(C)cccc1-2 (stereo unspecified)	4.8*
CCOC(=O)c1cnc(SCC(=O)c2ccc(Cl)c(C)c2)nc1N	1.02
c1ccc(-c2nc3c4c5c(sc4ncn3n2)CCCC5)cc1	1.22
C=CCn1c(SCC(=O)Nc2ccccc2F)nc2sc3c(c2c1=O)CCC3	0.71
CC(C)(C)NNC(=S)Nc1cccc(F)c1	-0.44
CC1(C)Cc2c(sc3ncn4nc(-c5ccncc5)nc4c23)CO1	3.14*
CCO[C@@H]1O[C@H](COC(C)=O)[C@@H](OC(C)=O)[C@H](OC(C)=O)[C@H]1OC(C)=O	-0.42
CCOc1cc(C2N=C(N)Nc3nc4ccccc4n32)ccc1O (stereo unspecified)	2.39
CC(C)(C)c1nnc(NC(=O)Cn2c(=O)sc3ccccc32)s1	-1.27
C=CCn1c2ccccc2c2nnc(SCCC)nc21	2.42
COc1ccc(/C=C2/N=C(c3ccccc3)N(Cc3ccc(F)cc3)C2=O)cc1	3.87*
COc1ccc(CNCc2ccc3c(c2)OCO3)cc1	0.97
